Source: PubChem BioAssay (EPA / NIEHS)
“And” between values parts separate entries of the source, which are not always exact repeats. Equal values may be shown once. Inconclusive results are not listed. Where a structure was tested more than once in an assay, its records may differ in their call. The source made the active and inactive calls. Rule for the calls: active = hit-call score of the fitted dose curve at least 0.9, where 1 is the maximum; inconclusive = response in the unintended direction; inactive = score below 0.9.

Key:
[1] = test system: turtle Estrogen Receptor (ERa), gene 101933533; assay: ATG_trERa_XSP2: Attagene TRANS-FACTORIAL Multi-Species (XSP2) HepG2 Assay for turtle Estrogen Receptor (ERa) (AID 2283812);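 note: human HepG2 liver cells transiently expressing turtle ERa-Gal4 chimeric receptor; actives raise reporter signal above DMSO so AC50 reflects agonist activity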
Outline: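 HepG2 cells transiently transfected with GAL4-UAS reporter units expressing turtle ERa-Gal4 chimera. Reporter mRNA measured after 24 h dosing by RT-PCR, fluorescent labelling and capillary electrophoresis; gain of signal fitted versus DMSO.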

[2] = biological target: Estrogen receptor beta (Homo sapiens) (UniProt Q92731); assay: ATG_hERb_XSP2: Attagene TRANS-FACTORIAL Multi-Species (XSP2) HepG2 Assay for human Estrogen Receptor (ERb) (AID 2283813);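 note: actives raise reporter mRNA above DMSO so AC50 reflects agonist induction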
Outline: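 HepG2 cells transiently transfected with GAL4-UAS reporter units and chimeric human ERb-Gal4, 24 h exposure. Reporter mRNA quantified by RT-PCR with FAM labelling, HpaI digestion and capillary electrophoresis; gain of signal versus DMSO.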

[3] = biological target: zebrafish Estrogen Receptor (ER1), esr1 (gene 259252) (UniProt P57717); assay: ATG_zfER1_XSP2: Attagene TRANS-FACTORIAL Multi-Species (XSP2) HepG2 Assay for zebrafish Estrogen Receptor (ER1) (AID 2283816)
Outline: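 HepG2 cells transiently transfected with a GAL4-UAS reporter and a chimeric zebrafish ER1-Gal4 construct, dosed 24 h. Reporter mRNA quantified by RT-PCR, labelling, HpaI digestion and capillary electrophoresis, relative to DMSO.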

[4] = biological target: chicken Estrogen Receptor (ERa), ESR1 (gene 396099) (UniProt P06212); assay: ATG_chERa_XSP2: Attagene TRANS-FACTORIAL Multi-Species (XSP2) HepG2 Assay for chicken Estrogen Receptor (ERa) (AID 2283817);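 note: actives raise reporter signal above DMSO so AC50 reflects ER activation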
Outline: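 Transiently transfected HepG2 cells expressing chimeric chicken ERa-GAL4 reporter units, dosed 24 h with 3 nM 6-alpha-fluorotestosterone and 1.5 nM norgestrel present. Reporter mRNA measured by RT-PCR and capillary electrophoresis; gain-of-signal fitted relative to DMSO.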

[5] = test system: frog Estrogen Receptor (ER), gene 398734; assay: ATG_frER1_XSP2: Attagene TRANS-FACTORIAL Multi-Species (XSP2) HepG2 Assay for frog Estrogen Receptor (ER) (AID 2283821);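 note: hits raise reporter mRNA above DMSO baseline so potency means agonist or activator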
Outline: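 HepG2 cells transiently transfected with GAL4-UAS reporter units expressing a chimeric frog ER-Gal4 protein; 24 h exposure. Reporter mRNA quantified by RT-PCR, fluorescent labelling and capillary electrophoresis; gain of signal fitted against DMSO baseline.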

[6] = ATG_M_19_XSP2: Attagene TRANS-FACTORIAL Multi-Species (XSP2) HepG2 Assay for M32 Transcription Factor (Internal Marker) (AID 2283822)
Outline: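 Internal background marker in a multi-species nuclear receptor TRANS panel: transfected HepG2 cells exposed 24 h, with 3 nM 6-alpha-fluorotestosterone and 1.5 nM norgestrel present. Readout is RT-PCR of reporter transcripts resolved by capillary electrophoresis, gain-of-signal versus DMSO.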

[7] = test system: zebrafish Estrogen Receptor (ER2b), gene 317733; assay: ATG_zfER2b_XSP2: Attagene TRANS-FACTORIAL Multi-Species (XSP2) HepG2 Assay for zebrafish Estrogen Receptor (ER2b) (AID 2283823);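 note: fitted upward as reporter gain over DMSO so potency reflects activation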
Outline: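 HepG2 human liver cells transiently transfected with multiplexed GAL4-UAS reporter units expressing chimeric NR-Gal4 proteins; compounds dosed for 24 h. Reporter mRNA quantified by RT-PCR, 6-FAM labelling and capillary electrophoresis; gain-of-signal fitted against DMSO baseline.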

[8] = biological target: Estrogen receptor (Homo sapiens) (UniProt P03372); assay: ATG_hERa_XSP2: Attagene TRANS-FACTORIAL Multi-Species (XSP2) HepG2 Assay for human Estrogen Receptor (ERa) (AID 2283827)
Outline: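 HepG2 cells transiently transfected with multiplexed GAL4-UAS reporters driven by chimeric receptor-Gal4 proteins, dosed 24 h with 3 nM 6-alpha-fluorotestosterone and 1.5 nM norgestrel present. Reporter mRNA by RT-PCR and capillary electrophoresis; gain-of-signal fit versus DMSO.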

[9] = test system: frog Estrogen Receptor (ER2), gene 100174814; assay: ATG_frER2_XSP2: Attagene TRANS-FACTORIAL Multi-Species (XSP2) HepG2 Assay for frog Estrogen Receptor (ER2) (AID 2283828)
Outline: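 HepG2 cells transiently transfected with multiplexed GAL4-UAS reporter units expressing chimeric frog ER2–Gal4 protein; reporter mRNA measured 24 h after chemical dosing by RT-PCR, fluorescent labeling and capillary electrophoresis. Gain-of-signal fitted relative to DMSO baseline.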

[10] = biological target: Peroxisome proliferator-activated receptor gamma (Homo sapiens) (UniProt P37231); assay: ATG_hPPARg_XSP2: Attagene TRANS-FACTORIAL Multi-Species (XSP2) HepG2 Assay for human Peroxisome Proliferator-activated Receptor gamma (PPARg) (AID 2283829);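 note: actives raise reporter mRNA above DMSO so AC50 reflects PPARg activation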
Outline: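 Reporter transcripts were measured by RT-PCR, fluorescent labeling, HpaI digestion and capillary electrophoresis, relative to DMSO, 24 h post-dosing. Transiently transfected HepG2 expressed NR-Gal4 chimeras regulating GAL4-UAS reporters; medium contained 3 nM 6-alpha-fluorotestosterone plus 1.5 nM norgestrel.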

[11] = biological target: Nuclear receptor subfamily 1 group I member 2 (Mus musculus) (UniProt O54915); assay: ATG_mPXR_XSP1: Attagene TRANS-FACTORIAL Multi-Species (XSP1) HepG2 Assay for mouse Pregnane X Receptor (PXR) (AID 2283803)
Outline: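 Transiently transfected HepG2 cells expressing a receptor-Gal4 chimera drive a GAL4-UAS reporter; 3 nM 6-alpha-fluorotestosterone included. Reporter mRNA read 24 h post-dose by RT-PCR and capillary electrophoresis; gain of signal relative to DMSO.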

[12] = biological target: frog Thyroid hormone Receptor alpha (TRa), thra-a (gene 397942) (UniProt P15204); assay: ATG_frTRa_XSP1: Attagene TRANS-FACTORIAL Multi-Species (XSP1) HepG2 Assay for frog Thyroid hormone Receptor alpha (TRa) (AID 2283804)
Outline: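 HepG2 cells transiently transfected with frog TRa-GAL4 chimeric reporter units, dosed 24 hr with 3 nM 6-alpha-fluorotestosterone present; reporter mRNA quantified by RT-PCR, fluorescent labelling and capillary electrophoresis, gain of signal versus DMSO.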

[13] = test system: turtle Thyroid Hormone Receptor, alpha (TRa), gene 101949057; assay: ATG_trTRa_XSP1: Attagene TRANS-FACTORIAL Multi-Species (XSP1) HepG2 Assay for turtle Thyroid Hormone Receptor, alpha (TRa) (AID 2283806)
Outline: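 HepG2 cells transiently transfected with GAL4-UAS reporter units and chimeric receptor-Gal4 constructs, with 3 nM 6-alpha-fluorotestosterone present. Reporter mRNA was quantified 24 h after dosing by RT-PCR, 6-FAM labelling and capillary electrophoresis; gain of signal versus DMSO.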

[14] = biological target: zebrafish Thyroid Hormone Receptor beta (TRb), thrb (gene 30607) (UniProt Q9PVE4); assay: ATG_zfTRb_XSP1: Attagene TRANS-FACTORIAL Multi-Species (XSP1) HepG2 Assay for zebrafish Thyroid Hormone Receptor beta (TRb) (AID 2283809)
Outline: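 HepG2 cells transiently transfected with multiplexed GAL4-UAS reporter units expressing chimeric zebrafish TRb–Gal4. Dosed 24 h with 3 nM 6-alpha-fluorotestosterone present; reporter mRNA measured by RT-PCR, HpaI digestion and capillary electrophoresis; gain of signal versus DMSO.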

[15] = ATG_M_06_XSP2: Attagene TRANS-FACTORIAL Multi-Species (XSP2) HepG2 Assay for M06 Transcription Factor (Internal Marker) (AID 2283811);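 note: hits are increases in signal above the DMSO baseline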
Outline: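 HepG2 cells transiently transfected with GAL4-UAS multiple reporter units, medium containing 3 nM 6-alpha-fluorotestosterone and 1.5 nM norgestrel; reporter mRNA measured 24 hours post-dosing by RT-PCR and capillary electrophoresis. Internal background marker, gain of signal vs DMSO.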

[16] = biological target: GAL4 Transcription Factor (Internal Marker), GAL4 (gene 855828) (UniProt P04386); assay: ATG_GAL4_XSP2: Attagene TRANS-FACTORIAL Multi-Species (XSP2) HepG2 Assay for GAL4 Transcription Factor (Internal Marker) (AID 2283814);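 note: GAL4 reporter mRNA background control in MRTU transfected cells not a receptor target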
Outline: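 HepG2 cells transiently transfected with GAL4-UAS reporter units, stimulated with 3 nM 6-alpha-fluorotestosterone plus 1.5 nM norgestrel, dosed 24 h. Reporter mRNA by RT-PCR/capillary electrophoresis; gain-of-signal fit versus DMSO, background control.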

[17] = test system: turtle Androgen Receptor (AR), gene 101947425; assay: ATG_trAR_XSP2: Attagene TRANS-FACTORIAL Multi-Species (XSP2) HepG2 Assay for turtle Androgen Receptor (AR) (AID 2283815);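 for AC50: potency for gain of reporter signal meaning activation above DMSO baseline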
Outline: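 HepG2 cells transiently transfected with GAL4-UAS reporter units for chimeric NR-Gal4 receptors; 24 h dosing in presence of 3 nM 6-alpha-fluorotestosterone and 1.5 nM norgestrel. Reporter mRNA by RT-PCR and capillary electrophoresis, gain of signal versus DMSO.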

[18] = test system: chicken Androgen Receptor (AR), gene 422165; assay: ATG_chAR_XSP2: Attagene TRANS-FACTORIAL Multi-Species (XSP2) HepG2 Assay for chicken Androgen Receptor (AR) (AID 2283819);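 note: hits raise reporter mRNA above DMSO so potency is for activation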
Outline: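 HepG2 cells transiently transfected with chicken AR–GAL4 chimeric reporter constructs, stimulated with 3 nM 6-alpha-fluorotestosterone plus 1.5 nM norgestrel, dosed 24 h. Reporter mRNA quantified by RT-PCR and capillary electrophoresis; gain of signal fitted versus DMSO.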

[19] = test system: frog Androgen Receptor (AR), gene 399456; assay: ATG_frAR_XSP2: Attagene TRANS-FACTORIAL Multi-Species (XSP2) HepG2 Assay for frog Androgen Receptor (AR) (AID 2283824);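 note: actives raise reporter signal above DMSO so AC50 reflects agonist-like induction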
Outline: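 HepG2 cells transiently transfected with GAL4-UAS reporter units and frog (Xenopus laevis) AR-Gal4 chimera; reporter mRNA measured 24 h after dosing by RT-PCR and capillary electrophoresis. Gain of signal fitted relative to DMSO baseline.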

[20] = test system: zebrafish Androgen Receptor (AR), gene 100005148; assay: ATG_zfAR_XSP2: Attagene TRANS-FACTORIAL Multi-Species (XSP2) HepG2 Assay for zebrafish Androgen Receptor (AR) (AID 2283825);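 note: hits raise reporter mRNA above DMSO so AC50 reflects agonist-type gain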
Outline: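 Zebrafish AR–GAL4 chimera transiently expressed with GAL4-UAS reporter in HepG2 cells, co-stimulated with 3 nM 6-alpha-fluorotestosterone and 1.5 nM norgestrel; 24 h dosing, reporter mRNA read by RT-PCR/capillary electrophoresis versus DMSO.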

Measured: AC50

Sequence of chicken Estrogen Receptor (ERa), ESR1 (gene 396099) (P06212 whole entry, looked up, the tested form may be a part): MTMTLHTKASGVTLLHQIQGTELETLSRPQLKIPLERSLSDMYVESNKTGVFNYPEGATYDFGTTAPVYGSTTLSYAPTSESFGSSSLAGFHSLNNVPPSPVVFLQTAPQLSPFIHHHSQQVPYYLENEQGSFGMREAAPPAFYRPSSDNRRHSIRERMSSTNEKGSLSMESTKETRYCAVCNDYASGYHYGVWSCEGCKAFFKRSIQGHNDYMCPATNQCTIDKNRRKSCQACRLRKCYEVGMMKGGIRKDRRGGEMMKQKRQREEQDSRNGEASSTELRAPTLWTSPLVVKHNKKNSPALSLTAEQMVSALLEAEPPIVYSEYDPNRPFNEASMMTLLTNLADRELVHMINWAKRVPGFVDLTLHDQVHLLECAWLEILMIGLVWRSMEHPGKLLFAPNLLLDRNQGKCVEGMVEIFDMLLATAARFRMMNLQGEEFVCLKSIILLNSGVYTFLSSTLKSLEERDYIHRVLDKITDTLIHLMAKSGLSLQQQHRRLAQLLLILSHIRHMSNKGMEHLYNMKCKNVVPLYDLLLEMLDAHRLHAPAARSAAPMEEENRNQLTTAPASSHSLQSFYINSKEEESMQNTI
Sequence of Estrogen receptor beta (Homo sapiens) (Q92731 whole entry, looked up, the tested form may be a part): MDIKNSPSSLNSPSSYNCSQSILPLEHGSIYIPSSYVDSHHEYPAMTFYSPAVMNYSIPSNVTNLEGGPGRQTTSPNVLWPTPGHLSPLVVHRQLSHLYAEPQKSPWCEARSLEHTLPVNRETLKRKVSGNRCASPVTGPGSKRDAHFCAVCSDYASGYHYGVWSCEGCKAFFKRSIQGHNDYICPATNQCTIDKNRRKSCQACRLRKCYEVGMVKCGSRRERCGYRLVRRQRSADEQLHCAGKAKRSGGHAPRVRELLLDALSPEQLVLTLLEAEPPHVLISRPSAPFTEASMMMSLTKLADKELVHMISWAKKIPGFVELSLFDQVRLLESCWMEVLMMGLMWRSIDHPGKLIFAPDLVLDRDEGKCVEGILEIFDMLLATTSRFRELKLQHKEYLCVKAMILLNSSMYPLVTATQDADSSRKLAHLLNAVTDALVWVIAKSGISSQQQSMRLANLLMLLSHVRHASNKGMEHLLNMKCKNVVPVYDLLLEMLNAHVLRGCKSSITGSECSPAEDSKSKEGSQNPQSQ
Sequence of Peroxisome proliferator-activated receptor gamma (Homo sapiens) (P37231 whole entry, looked up, the tested form may be a part): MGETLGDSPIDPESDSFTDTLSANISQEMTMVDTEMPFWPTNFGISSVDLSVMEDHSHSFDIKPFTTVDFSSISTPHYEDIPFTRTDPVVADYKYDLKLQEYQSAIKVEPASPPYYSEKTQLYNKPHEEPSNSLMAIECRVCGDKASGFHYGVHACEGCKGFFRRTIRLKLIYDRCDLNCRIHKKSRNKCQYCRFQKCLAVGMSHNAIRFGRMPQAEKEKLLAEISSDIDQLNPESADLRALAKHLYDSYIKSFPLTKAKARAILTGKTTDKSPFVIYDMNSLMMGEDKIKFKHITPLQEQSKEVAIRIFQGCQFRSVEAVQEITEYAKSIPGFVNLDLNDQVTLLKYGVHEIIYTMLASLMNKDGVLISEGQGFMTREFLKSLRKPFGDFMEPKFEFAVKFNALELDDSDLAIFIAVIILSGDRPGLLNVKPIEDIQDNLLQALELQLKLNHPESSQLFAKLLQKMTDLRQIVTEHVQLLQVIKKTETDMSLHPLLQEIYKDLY
Sequence of Estrogen receptor (Homo sapiens) (P03372 whole entry, looked up, the tested form may be a part): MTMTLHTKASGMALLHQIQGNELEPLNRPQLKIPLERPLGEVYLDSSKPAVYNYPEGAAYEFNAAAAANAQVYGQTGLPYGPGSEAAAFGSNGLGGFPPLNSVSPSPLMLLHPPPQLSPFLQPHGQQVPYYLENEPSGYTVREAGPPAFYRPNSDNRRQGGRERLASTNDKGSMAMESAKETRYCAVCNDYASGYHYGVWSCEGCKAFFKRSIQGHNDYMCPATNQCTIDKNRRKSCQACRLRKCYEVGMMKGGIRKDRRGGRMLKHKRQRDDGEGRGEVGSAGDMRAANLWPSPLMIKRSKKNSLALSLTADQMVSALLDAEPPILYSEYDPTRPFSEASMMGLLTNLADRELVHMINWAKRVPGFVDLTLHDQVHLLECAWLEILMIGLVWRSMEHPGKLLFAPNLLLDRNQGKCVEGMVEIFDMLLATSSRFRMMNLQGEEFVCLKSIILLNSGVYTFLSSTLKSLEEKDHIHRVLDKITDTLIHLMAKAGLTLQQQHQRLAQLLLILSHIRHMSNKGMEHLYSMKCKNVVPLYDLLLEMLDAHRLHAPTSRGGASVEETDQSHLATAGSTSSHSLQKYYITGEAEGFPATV
Sequence of zebrafish Estrogen Receptor (ER1), esr1 (gene 259252) (P57717 whole entry, looked up, the tested form may be a part): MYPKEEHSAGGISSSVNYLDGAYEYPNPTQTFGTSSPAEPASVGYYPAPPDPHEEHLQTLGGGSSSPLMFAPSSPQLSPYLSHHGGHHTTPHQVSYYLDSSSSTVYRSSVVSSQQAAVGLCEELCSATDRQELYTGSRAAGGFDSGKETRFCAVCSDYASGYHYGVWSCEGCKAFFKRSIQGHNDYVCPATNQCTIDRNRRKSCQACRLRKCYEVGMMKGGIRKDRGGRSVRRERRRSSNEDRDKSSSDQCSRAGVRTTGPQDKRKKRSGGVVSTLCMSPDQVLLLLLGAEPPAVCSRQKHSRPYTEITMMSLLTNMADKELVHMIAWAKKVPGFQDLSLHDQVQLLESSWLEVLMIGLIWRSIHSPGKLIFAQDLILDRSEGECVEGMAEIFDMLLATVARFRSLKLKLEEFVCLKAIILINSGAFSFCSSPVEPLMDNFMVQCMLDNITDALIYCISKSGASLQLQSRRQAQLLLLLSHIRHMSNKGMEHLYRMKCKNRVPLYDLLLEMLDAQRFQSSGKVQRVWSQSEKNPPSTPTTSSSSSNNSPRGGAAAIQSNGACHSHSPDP
Sequence of GAL4 Transcription Factor (Internal Marker), GAL4 (gene 855828) (P04386 whole entry, looked up, the tested form may be a part): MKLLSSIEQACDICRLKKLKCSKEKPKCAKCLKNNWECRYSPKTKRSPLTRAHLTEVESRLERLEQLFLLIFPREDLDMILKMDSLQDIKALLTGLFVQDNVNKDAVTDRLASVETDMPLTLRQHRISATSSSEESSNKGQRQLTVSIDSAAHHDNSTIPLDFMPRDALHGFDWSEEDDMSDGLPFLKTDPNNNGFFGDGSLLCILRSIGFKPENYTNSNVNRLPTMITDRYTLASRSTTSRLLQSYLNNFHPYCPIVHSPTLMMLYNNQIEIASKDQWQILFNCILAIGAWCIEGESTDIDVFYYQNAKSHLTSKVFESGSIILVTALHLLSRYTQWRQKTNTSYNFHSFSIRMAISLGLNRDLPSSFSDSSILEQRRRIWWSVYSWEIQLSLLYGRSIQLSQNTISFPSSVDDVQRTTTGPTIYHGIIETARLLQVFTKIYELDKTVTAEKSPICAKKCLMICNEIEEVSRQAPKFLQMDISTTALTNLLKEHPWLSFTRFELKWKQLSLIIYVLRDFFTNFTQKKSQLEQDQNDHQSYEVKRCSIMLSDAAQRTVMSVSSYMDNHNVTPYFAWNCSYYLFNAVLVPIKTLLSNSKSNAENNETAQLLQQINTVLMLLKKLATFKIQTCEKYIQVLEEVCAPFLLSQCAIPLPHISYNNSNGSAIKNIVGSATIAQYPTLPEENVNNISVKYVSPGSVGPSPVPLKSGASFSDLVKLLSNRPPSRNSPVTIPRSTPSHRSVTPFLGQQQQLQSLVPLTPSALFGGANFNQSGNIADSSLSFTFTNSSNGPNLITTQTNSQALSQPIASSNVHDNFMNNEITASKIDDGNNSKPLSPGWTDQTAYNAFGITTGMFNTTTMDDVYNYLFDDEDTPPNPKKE
Sequence of zebrafish Thyroid Hormone Receptor beta (TRb), thrb (gene 30607) (Q9PVE4 whole entry, looked up, the tested form may be a part): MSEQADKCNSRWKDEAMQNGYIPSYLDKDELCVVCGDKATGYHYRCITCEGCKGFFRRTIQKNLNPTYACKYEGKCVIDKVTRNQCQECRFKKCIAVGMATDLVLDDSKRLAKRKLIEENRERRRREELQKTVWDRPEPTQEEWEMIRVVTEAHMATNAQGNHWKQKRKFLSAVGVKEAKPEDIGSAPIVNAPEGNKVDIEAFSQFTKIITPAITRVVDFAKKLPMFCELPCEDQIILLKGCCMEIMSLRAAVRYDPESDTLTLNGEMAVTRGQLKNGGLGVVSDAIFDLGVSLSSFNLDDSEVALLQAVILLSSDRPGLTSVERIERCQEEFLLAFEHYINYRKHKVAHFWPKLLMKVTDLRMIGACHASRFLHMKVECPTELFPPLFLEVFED
Sequence of frog Thyroid hormone Receptor alpha (TRa), thra-a (gene 397942) (P15204 whole entry, looked up, the tested form may be a part): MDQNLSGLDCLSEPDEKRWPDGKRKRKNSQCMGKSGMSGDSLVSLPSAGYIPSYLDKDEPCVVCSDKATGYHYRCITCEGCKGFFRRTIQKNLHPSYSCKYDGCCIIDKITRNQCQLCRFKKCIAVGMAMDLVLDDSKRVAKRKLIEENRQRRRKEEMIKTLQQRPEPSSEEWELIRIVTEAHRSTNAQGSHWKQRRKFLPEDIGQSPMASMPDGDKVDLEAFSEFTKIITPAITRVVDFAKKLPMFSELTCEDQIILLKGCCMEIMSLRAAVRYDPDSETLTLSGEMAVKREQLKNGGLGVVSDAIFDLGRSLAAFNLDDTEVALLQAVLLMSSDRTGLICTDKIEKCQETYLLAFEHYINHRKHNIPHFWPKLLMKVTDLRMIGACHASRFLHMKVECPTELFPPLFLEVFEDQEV
Sequence of Nuclear receptor subfamily 1 group I member 2 (Mus musculus) (O54915 whole entry, looked up, the tested form may be a part): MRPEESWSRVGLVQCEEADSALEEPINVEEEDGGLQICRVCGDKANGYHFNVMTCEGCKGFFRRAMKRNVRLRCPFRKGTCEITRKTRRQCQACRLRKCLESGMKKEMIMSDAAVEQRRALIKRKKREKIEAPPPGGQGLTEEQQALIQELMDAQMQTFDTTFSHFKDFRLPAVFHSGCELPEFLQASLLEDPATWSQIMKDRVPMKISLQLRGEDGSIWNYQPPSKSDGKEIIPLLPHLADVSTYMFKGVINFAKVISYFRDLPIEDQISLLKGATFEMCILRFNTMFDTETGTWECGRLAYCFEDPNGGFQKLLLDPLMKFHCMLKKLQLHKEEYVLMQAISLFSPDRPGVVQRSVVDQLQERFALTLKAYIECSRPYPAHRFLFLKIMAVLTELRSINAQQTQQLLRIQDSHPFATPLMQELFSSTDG

Oc1ccc(-c2ccccc2)c(Cl)c1
active: [1] 4.73 µM and 2.56 µM | [2] 8.87 µM and 8.92 µM | [3] 17.3 µM and 20.1 µM | [4] 5.68 µM and 2.43 µM | [7] 9.03 µM and 7 µM | [8] 5.18 µM and 4.36 µM | [9] 5.62 µM and 3.17 µM | [10] 33.4 µM and 28.7 µM
inactive: [5] | [6]

CC(C)(C)NC(=O)[C@H]1CC[C@H]2[C@@H]3CC[C@H]4NC(=O)C=C[C@]4(C)[C@H]3CC[C@]12C
inactive: [12] | [13] | [14] | [15] | [1] | [16] | [4] | [5]
active: [11] 3.8 µM | [7] 67.5 µM | [8] 33.5 µM | [9] 100 µM

O=C(O)/C=C/c1ccccc1
inactive: [1] | [4] | [7] | [8] | [10]
active: [5] 31.6 µM

CC(CCC(=O)O)(c1ccc(O)cc1)c1ccc(O)cc1
inactive: [15] | [1] | [2] | [16] | [17] | [3] | [4] | [18] | [5] | [19] | [20] | [9] | [10]
active: [3] 134 µM | [7] 42.6 µM and 13.2 µM | [8] 17.4 µM and 2.94 µM | [9] 27.5 µM

COc1ccc(C(=O)c2ccccc2)c(O)c1
inactive: [15] | [2] | [16] | [4]
active: [1] 4.74 µM and 26.3 µM | [2] 26.8 µM | [3] 11 µM and 16.7 µM | [4] 6.73 µM | [5] 5.07 µM and 26 µM | [7] 43.3 µM and 14.3 µM | [8] 6.54 µM and 26.4 µM | [9] 7.66 µM and 2.39 µM | [10] 74.1 µM and 41.1 µM

N#Cc1ccc(C2CCCc3cncn32)cc1 (stereo not drawn)
active: [5] 50 µM | [7] 93.7 µM
inactive: [15] | [1] | [3] | [18] | [7] | [8] | [9] | [10]

C=C1C[C@H]2[C@@H]3C=C(C)C4=CC(=O)CC[C@]4(C)[C@H]3CC[C@]2(C)[C@@]1(OC(C)=O)C(C)=O
inactive: [16] | [3] | [5] | [6] | [7] | [10]

CCCCCCCCCCCCc1ccc(O)cc1
active: [1] 327 nM and 57.8 nM | [3] 0.47 µM | [4] 526 nM and 135 nM | [5] 274 nM and 44 nM | [7] 377 nM and 126 nM | [8] 546 nM and 167 nM | [9] 610 nM and 239 nM
inactive: [15] | [2] | [16] | [20] | [10]

COc1ccc(-c2coc3cc(O)cc(O)c3c2=O)cc1
inactive: [15] | [19] | [10]
active: [1] 1.27 µM and 161 nM | [2] 83.6 nM and 65.3 nM | [17] 1.81 µM | [3] 4.02 µM and 458 nM | [4] 1.24 µM and 200 nM | [18] 10 µM and 6.25 µM | [5] 1.07 µM and 98.3 nM | [7] 2.28 µM and 310 nM | [8] 931 nM and 276 nM | [9] 501 nM and 6.78 nM

Oc1ccccc1Cc1ccccc1O
inactive: [15] | [1] | [16] | [4] | [6]
active: [1] 26.9 µM | [2] 8.23 µM and 7.6 µM | [3] 58.4 µM and 100 µM | [4] 7.64 µM | [5] 26.5 µM and 7.86 µM | [7] 29.1 µM and 18.2 µM | [8] 26.9 µM and 8.47 µM | [9] 27 µM and 10.5 µM | [10] 43.4 µM and 30.3 µM
